“And” between values parts separate entries of the source, which are not always exact repeats. Equal values may be shown once. The campaign covered roughly 350,000 compounds. About 1,200 (0.34%) were called active. Another 3% or so got no clear call; they are omitted. The list comes from a sample in which actives are over-represented; it also holds similar structures and randomly drawn compounds. Unmarked numbers belong to inactive results. Calls come from the whole dose curve; as a rule, active = well fitted inhibition curve with a large enough effect; inconclusive = small, poorly fitted or top-dose-only effect; inactive = no such curve, though single readings can be large or run the other way.

These results are taken from PubChem BioAssay AID2517 (National Center for Advancing Translational Sciences (NCATS), 2010).
Potency is the fitted concentration of half-maximal effect.

For the experiment, the target named is DNA repair nuclease/redox regulator APEX1 (Homo sapiens) (UniProt P27695). As to the kind of experiment: qHTS Assay for Inhibitors of the Human Apurinic/apyrimidinic Endonuclease 1 (APE1).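 For activity change, negative = inhibition: plate controls were vehicle for no effect and reference inhibitor for full effect.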 Note: nearly all actives have a fitted effect of over 55% in size. The conditions noted are these: recombinant APE1, TAMRA/BHQ-2 abasic DNA cleavage fluorescence; activity change, negative = inhibition: at 65.8 µM (top of the series). From the text: The apurinic/apyrimidinic endonuclease APE1 is the primary mammalian enzyme responsible for the removal of abasic (or AP) sites in DNA and functions centrally in the base excision DNA repair (BER) pathway. […] Thus, targeting APE1 could improve the efficacy of current treatment paradigms by promoting selective sensitization or protection of diseased and normal cells, respectively.
DNA repair nuclease/redox regulator APEX1 (Homo sapiens), sequence (P27695 whole entry, looked up): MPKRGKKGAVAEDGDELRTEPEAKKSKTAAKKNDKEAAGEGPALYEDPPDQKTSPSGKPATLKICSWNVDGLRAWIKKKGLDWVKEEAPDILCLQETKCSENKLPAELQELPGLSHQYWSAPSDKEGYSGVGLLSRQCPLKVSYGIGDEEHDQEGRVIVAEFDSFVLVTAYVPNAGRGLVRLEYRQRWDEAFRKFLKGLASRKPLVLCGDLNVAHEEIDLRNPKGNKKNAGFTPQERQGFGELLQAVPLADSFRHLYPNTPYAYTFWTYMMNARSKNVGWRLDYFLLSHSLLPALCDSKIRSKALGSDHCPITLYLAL
Inhibition of APE1 activity was screened by utilizing double-stranded short substrate containing tetrahydrofuran (THF) abasic site labeled with rhodamine-type fluorophore (TAMRA) at the 5'-end and with non-fluorescent Black Hole Quencher-2 (BHQ-2) at the opposing 3'-end. An increase in the fluorescence intensity due to incision of the abasic site by APE1 was used to measure the enzyme activity.
NIH Chemical Genomics Center [NCGC]
NIH Molecular Libraries Probe Centers Network [MLPCN]
Assay Provider: David M. Wilson, III, National Institute on Aging, NIH
Three uL of enzyme solution (0.75 nM APE1 final concentration) was dispensed to 1536-well Greiner black solid bottom plates. […] The plates were incubated for 15 min at room temperature, and then 1 uL of substrate solution (50 nM final concentration of TAMRA/BHQ-2) was added to start the reaction. The plates were immediately transferred into ViewLux High-throughput CCD imager (Perkin-Elmer) in order to measure the reaction progress in kinetic mode (three reads every 60 seconds) using 525 nm excitation and 598 nm emission fluorescence protocol. The fluorescence intensity difference between the third and the first time points was used to compute reaction progress. Results were normalized to buffer only columns and NSC13755 positive controls and negative control DMSO treated wells.
In the case of `COc1ccc(Cl)cc1NC(=O)CCS(=O)(=O)c1ccc(Br)cc1`, the Potency was 11.9 µM (active).

For `S=C(NCCCc1cnc[nH]1)NCCCN(Cc1ccc(Cl)c(Cl)c1)c1ccc(Br)cn1`, the “activity change, negative = inhibition” value was -1.31%.

As to `OC(CCl)CCl`, the “activity change, negative = inhibition” value was 0.823%.

With `O=C(CSc1nnc(-c2cccc([S+](=O)([O-])N3CCCC3)c2)n1-c1ccccc1)Nc1cccc(C(F)(F)F)c1`, the “activity change, negative = inhibition” value is 6.08%.

As for `O=C(Cc1c(O)c2ccccc2[nH]c1=O)NCc1ccccc1`, the “activity change, negative = inhibition” value was -2.72%.

In the case of `CC(C)C(=O)Nc1c(O)c2ccccc2[nH]c1=O`, the “activity change, negative = inhibition” value was -2.89%.

Turning to `CCCCC[C@H](O)/C=C/[C@@H]1[C@@H](CC(=O)CCC(=O)O)[C@@H](O)C[C@H]1O`, the “activity change, negative = inhibition” value was 1.56%.

Turning to `CCCn1c(C)nc2c(NCCCCN(CC)CC)nc(C)nc21`, the “activity change, negative = inhibition” value was -4.94%.

As for `c1ccc2cc(C3=NCCN3)ccc2c1`, the “activity change, negative = inhibition” value is -6.2%.

As to `Cc1nn(CC(=O)Nc2ccc3c(c2)OCO3)c(C)c1[N+](=O)[O-]`, the “activity change, negative = inhibition” value was 2.88%.

For the molecule `C=C1C(=O)C23C(O)C1CCC2[C@]12COC3(O)C(O)C1C(C)(C)CC[C@H]2O` (some centres undefined), the “activity change, negative = inhibition” value was -2.57%.

With `Cc1cc(C(=O)OCC(=O)N2c3ccccc3NC(=O)C2(C)C)c(C)n1-c1ccccc1`, the “activity change, negative = inhibition” value is -7.54%.

In the case of `Cc1ccc(-c2nc(SCC(=O)Nc3ccccc3OC(F)F)c3c(C)c(C(=O)O)sc3n2)cc1`, the Potency is 39.8 µM (active).

As for `Cn1cccc1C(=O)N1CCC2(CC1)CN(c1cccc(-c3ccccc3)c1)C2`, the “activity change, negative = inhibition” value is -0.0489%.

Take `O=C(Cl)c1ccc([N+](=O)[O-])cc1`: the “activity change, negative = inhibition” value was 21.4%.

With `COc1c(O)cc2oc(-c3ccc(O)c(O)c3)cc(=O)c2c1O`, the Potency was 7.08 µM (active).

As for `Cc1ccc(C(=O)NNC(=O)c2cc3cc4ccccc4nc3s2)cc1`, the Potency is 22.4 µM (active).

For the molecule `Clc1ccc(CSc2nnc3c(n2)[nH]c2ccccc23)cc1`, the “activity change, negative = inhibition” value was -0.131%.

As to `O=C(CSc1nc2ccccc2c(=O)[nH]1)Nc1nc(-c2ccc(Br)cc2)cs1`, the “activity change, negative = inhibition” value was -13.4%.

As to `c1ccc(CSc2nnc(-c3ccco3)c(-c3ccco3)n2)cc1`, the Potency was 10 µM (active).

Turning to `Cc1ccc(NC(=O)O[C@@H]2C(=O)c3cc(Br)ccc3O[C@H]2c2ccc3c(c2)OCO3)cc1Br`, the “activity change, negative = inhibition” value is 0.243%.

Turning to `NC(=O)C1CCN(c2nc(-c3cccc(F)c3)cs2)CC1`, the “activity change, negative = inhibition” value is 16.9%.

As to `O=C(c1ccco1)N1CCC[C@@]2(CCN(c3ccccc3)C2)C1`, the “activity change, negative = inhibition” value was 2.31%.

With `Cc1nnc(SCC2=C(C(=O)O)N3C(=O)C(NC(=O)Cn4nc(C)c(Cl)c4C)C3SC2)s1` (centres undefined), the “activity change, negative = inhibition” value was -12.4%.

In the case of `COc1ccc2[nH]c(C(=O)N3CCN(C)CC3)c(C)c2c1`, the “activity change, negative = inhibition” value was -10.7%.

With `COc1cccc([C@@H]2Oc3ccc(Br)cc3C(=O)[C@H]2OC(=O)NCCc2ccc(OC)c(OC)c2)c1`, the “activity change, negative = inhibition” value was 4.49%.

As to `Cc1ccc(OCCCC(=O)NC(C)c2ccccc2)c(C)c1` (centres undefined), the “activity change, negative = inhibition” value is 0.614%.

Regarding `C1CCC2OC2C1` (centres undefined), the “activity change, negative = inhibition” value was -0.558%.

As for `CC(C)C[C@@H](CC(=O)N[C@@H](CCC(=O)O)CC(=O)O)NC(=O)[C@@H]1CCCC[C@H]1NC(=O)C[C@@H](NC(=O)C[C@H](Cc1c[nH]c2ccccc12)NC(=O)[C@@H]1CCCC[C@H]1N)C(C)C`, the “activity change, negative = inhibition” value is -3.05%.

Consider `Cc1cccc(-c2cc(=O)c3cc(C)ccc3o2)c1`, for which the “activity change, negative = inhibition” value was -8.53%.

For `CC[C@H](C)[C@H](NC(=O)[C@H](Cc1ccc(O)cc1)NC(=O)[C@@H](NC(=O)[C@H](CCCN=C(N)N)NC(=O)[C@@H](N)CC(=O)O)C(C)C)C(=O)N[C@@H](Cc1cnc[nH]1)C(=O)N1CCC[C@H]1C(=O)N[C@@H](Cc1ccccc1)C(=O)O`, the “activity change, negative = inhibition” value was 13.4%.

Turning to `C[C@H]1COC(=O)[C@H](CC(=O)OC(C)(C)C)C/C=C\C[C@@H](CC(=O)N[C@H](CO)Cc2ccccc2)C(=O)N1`, the “activity change, negative = inhibition” value was 4.54%.

Regarding `CC(C)C1=CC2=CC[C@@H]3[C@](C)(CO)CCC[C@]3(C)C2CC1` (some centres undefined), the “activity change, negative = inhibition” value was 0.19%.

For `COc1ccc(Oc2ncc3nc(-c4ccc(F)cc4)c(=O)n(C)c3n2)cc1`, the “activity change, negative = inhibition” value is 3%.

Turning to `CC(C)(C)n1ncc2c(=O)n(Cc3ccc(C(=O)c4ccccc4)cc3)cnc21`, the “activity change, negative = inhibition” value was -0.344%.

For `O=C(Nc1ccccc1)/C(=C\c1ccco1)NC(=O)c1ccco1`, the “activity change, negative = inhibition” value was 39.5%.

As for `COc1ccc(/C=C(\C#N)C(=O)OCC(=O)N(C)C2CCS(=O)(=O)C2)cc1` (centres undefined), the “activity change, negative = inhibition” value is -0.493%.

As for `O=C(CCNC(=O)c1ccccc1Cl)NN=Cc1ccco1`, the “activity change, negative = inhibition” value is -5.79%.

Regarding `C/C=C/C1=C(C(=O)O)N2C(=O)[C@@H](NC(=O)[C@H](N)c3ccc(O)cc3)[C@H]2SC1`, the “activity change, negative = inhibition” value is 0.591%.

Take `N#Cc1c(-c2cccs2)nc(SCC(=O)c2ccc(Br)cc2)[nH]c1=O`: the Potency is 39.8 µM (active).

For the molecule `CN(C(=O)COC(=O)c1cc(-c2ccco2)nc2ccccc12)C1CCS(=O)(=O)C1` (centres undefined), the Potency was 7.94 µM (active).

Regarding `O=C1C(c2[nH]c3ccccc3c2O)=Nc2ccccc21`, the Potency was 7.94 µM (active) and 3.98 µM (active).

On to `C[C@@H]1O[C@@H](O[C@@H]2[C@@H](O)[C@H](OCCc3ccc(O)c(O)c3)O[C@H](CO[C@@H]3O[C@H](CO)[C@@H](O)[C@H](O)[C@H]3O)[C@H]2OC(=O)/C=C/c2ccc(O)c(O)c2)[C@H](O)[C@H](O)[C@H]1O`, for which the “activity change, negative = inhibition” value was -8.3%.

For `COc1cc([C@H](Cc2ccccc2)NC(C)=O)oc(=O)c1`, the Potency is 28.2 µM (active).
